Measurements published in the supplement of paper PMC11732987, “Enantioselective OTUD7B fragment discovery through chemoproteomics screening and high-throughput optimisation” (Communications Chemistry, 2025).

Experiments:
Assay in all cases: log2 ratio of Biotin-Ahx-Ub-VS probe labelling (fragment/DMSO); higher = less target engagement (more negative = stronger competition), active = hit call of the paper (q ≤ 0.05, log2 ratio ≤ -1)
Details in all cases: compound concentration: 200 uM; treatment time: 3 h
USP9X = USP9X (UniProt Q93008)
Summary of the method: (§1)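 Fragment (200 µM) or vehicle was incubated for 3 h with triplicate HEK293T lysate samples of 495 µg, which were then treated with Biotin-Ahx-Ub-VS at 0.5 µM final for 1 h. Labelled DUBs were enriched on NeutrAvidin, digested with LysC and trypsin, and analysed by diaPASEF LC-MS/MS. Values are average log2 fragment/vehicle ratios from an unpaired t-test on global-median-normalised Spectronaut label-free quantities, using proteins with ≥2 unique peptides.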

UniProt O00487 = molecular target: UniProt O00487
Summary of the method: as §1

UniProt O00507 = molecular target: UniProt O00507
Summary of the method: as §1

UniProt P51784 = molecular target: UniProt P51784
Summary of the method: as §1

UniProt Q5T2D3 = molecular target: T1, UniProt Q5T2D3
T1 sequence (whole entry): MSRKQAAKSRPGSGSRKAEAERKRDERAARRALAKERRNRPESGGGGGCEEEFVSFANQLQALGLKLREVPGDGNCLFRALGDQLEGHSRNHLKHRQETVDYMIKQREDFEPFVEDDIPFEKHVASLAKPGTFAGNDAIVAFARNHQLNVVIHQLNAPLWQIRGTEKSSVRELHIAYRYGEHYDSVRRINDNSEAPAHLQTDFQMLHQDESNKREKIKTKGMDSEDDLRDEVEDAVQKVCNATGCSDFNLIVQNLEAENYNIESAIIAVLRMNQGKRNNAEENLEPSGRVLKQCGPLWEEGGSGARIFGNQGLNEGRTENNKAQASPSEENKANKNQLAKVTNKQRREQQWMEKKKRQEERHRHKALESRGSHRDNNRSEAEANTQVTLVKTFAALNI
Summary of the method: as §1

UniProt Q8TE49 = molecular target: T2, UniProt Q8TE49
T2 sequence (whole entry): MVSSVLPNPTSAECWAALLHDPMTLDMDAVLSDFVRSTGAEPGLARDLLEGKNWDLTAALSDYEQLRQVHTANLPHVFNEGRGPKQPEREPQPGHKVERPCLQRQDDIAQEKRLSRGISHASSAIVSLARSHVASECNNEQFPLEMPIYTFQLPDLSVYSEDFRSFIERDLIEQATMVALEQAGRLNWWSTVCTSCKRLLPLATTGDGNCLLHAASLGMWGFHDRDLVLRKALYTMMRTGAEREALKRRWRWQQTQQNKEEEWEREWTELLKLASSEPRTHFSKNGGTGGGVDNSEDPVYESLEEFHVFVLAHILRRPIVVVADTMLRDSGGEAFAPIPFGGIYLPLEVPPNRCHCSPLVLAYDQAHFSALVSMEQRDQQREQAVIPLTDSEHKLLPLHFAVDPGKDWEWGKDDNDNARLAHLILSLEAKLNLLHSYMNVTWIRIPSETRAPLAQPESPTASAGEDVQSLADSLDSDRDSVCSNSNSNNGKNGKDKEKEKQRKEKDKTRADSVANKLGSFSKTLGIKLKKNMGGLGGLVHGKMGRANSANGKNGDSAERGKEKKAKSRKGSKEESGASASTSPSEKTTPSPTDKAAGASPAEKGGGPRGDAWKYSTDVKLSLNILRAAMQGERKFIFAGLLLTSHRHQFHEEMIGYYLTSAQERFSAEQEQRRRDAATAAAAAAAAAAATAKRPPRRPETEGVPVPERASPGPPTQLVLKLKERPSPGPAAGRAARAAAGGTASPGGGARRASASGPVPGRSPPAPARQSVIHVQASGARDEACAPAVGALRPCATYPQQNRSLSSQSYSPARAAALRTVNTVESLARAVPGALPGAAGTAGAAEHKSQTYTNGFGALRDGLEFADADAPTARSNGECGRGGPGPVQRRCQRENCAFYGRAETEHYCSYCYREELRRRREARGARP
Summary of the method: as §1

UniProt Q9P2H5 = molecular target: T3, UniProt Q9P2H5
T3 sequence (whole entry): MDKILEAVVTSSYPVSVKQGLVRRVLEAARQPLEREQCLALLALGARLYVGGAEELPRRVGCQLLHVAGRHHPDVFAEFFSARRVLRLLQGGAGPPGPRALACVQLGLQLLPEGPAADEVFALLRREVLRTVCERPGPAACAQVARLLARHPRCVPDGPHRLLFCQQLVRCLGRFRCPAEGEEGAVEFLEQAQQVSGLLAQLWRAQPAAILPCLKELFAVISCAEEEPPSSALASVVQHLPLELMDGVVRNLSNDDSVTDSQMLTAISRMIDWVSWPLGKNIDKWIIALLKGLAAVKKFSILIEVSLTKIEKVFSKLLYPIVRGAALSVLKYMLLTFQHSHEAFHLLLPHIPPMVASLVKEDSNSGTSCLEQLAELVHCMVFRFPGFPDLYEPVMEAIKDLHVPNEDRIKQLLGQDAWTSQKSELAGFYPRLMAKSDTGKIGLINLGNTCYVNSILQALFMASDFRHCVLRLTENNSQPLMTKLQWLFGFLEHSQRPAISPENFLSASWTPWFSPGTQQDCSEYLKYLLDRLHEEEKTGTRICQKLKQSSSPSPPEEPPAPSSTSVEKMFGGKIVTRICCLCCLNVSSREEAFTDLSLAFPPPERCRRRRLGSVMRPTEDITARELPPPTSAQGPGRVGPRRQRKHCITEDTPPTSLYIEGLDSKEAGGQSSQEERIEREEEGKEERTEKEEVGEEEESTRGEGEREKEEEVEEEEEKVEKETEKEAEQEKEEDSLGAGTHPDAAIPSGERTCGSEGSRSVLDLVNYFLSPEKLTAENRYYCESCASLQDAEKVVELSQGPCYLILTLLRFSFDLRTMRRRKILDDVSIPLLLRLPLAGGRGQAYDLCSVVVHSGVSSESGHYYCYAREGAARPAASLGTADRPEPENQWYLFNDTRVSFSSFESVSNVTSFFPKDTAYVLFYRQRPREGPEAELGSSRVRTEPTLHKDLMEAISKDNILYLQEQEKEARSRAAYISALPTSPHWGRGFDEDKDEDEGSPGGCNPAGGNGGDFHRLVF
Summary of the method: as §1

UniProt Q9UGI0 = molecular target: T4, UniProt Q9UGI0
T4 sequence (whole entry): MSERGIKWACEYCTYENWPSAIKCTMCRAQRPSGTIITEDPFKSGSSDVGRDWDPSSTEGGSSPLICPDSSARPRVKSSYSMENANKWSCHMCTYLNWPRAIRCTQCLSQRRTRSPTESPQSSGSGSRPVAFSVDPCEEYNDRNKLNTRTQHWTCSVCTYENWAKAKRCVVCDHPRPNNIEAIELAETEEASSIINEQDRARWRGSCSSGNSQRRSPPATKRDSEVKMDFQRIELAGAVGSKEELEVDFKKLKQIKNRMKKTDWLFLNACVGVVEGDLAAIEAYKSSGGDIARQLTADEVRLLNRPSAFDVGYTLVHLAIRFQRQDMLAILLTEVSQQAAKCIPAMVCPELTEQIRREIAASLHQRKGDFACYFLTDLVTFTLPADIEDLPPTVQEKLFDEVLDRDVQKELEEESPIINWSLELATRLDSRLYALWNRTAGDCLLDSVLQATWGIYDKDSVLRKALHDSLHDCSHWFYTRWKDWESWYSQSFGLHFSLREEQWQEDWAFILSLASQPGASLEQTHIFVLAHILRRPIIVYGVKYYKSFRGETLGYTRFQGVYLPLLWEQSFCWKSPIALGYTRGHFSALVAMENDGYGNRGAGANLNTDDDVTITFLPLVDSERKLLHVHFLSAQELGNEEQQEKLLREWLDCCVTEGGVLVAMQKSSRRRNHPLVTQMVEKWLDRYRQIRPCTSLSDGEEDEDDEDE
Summary of the method: as §1

YOD1 = molecular target: T5, YOD1 (UniProt Q5VVQ6)
T5 sequence (whole entry): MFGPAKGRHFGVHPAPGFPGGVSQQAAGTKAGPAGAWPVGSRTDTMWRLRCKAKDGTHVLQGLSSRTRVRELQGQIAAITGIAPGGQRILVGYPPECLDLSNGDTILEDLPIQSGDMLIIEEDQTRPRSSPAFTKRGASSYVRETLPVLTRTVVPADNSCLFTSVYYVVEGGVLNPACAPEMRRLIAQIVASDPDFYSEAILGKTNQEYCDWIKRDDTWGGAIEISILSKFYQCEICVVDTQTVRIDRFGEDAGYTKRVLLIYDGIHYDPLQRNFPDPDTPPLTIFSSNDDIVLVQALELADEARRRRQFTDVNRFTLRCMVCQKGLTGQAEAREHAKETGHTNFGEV
Summary of the method: as §1

Measured: log2 ratio of Biotin-Ahx-Ub-VS probe labelling

Chain of UniProt O00507 (O00507 whole entry): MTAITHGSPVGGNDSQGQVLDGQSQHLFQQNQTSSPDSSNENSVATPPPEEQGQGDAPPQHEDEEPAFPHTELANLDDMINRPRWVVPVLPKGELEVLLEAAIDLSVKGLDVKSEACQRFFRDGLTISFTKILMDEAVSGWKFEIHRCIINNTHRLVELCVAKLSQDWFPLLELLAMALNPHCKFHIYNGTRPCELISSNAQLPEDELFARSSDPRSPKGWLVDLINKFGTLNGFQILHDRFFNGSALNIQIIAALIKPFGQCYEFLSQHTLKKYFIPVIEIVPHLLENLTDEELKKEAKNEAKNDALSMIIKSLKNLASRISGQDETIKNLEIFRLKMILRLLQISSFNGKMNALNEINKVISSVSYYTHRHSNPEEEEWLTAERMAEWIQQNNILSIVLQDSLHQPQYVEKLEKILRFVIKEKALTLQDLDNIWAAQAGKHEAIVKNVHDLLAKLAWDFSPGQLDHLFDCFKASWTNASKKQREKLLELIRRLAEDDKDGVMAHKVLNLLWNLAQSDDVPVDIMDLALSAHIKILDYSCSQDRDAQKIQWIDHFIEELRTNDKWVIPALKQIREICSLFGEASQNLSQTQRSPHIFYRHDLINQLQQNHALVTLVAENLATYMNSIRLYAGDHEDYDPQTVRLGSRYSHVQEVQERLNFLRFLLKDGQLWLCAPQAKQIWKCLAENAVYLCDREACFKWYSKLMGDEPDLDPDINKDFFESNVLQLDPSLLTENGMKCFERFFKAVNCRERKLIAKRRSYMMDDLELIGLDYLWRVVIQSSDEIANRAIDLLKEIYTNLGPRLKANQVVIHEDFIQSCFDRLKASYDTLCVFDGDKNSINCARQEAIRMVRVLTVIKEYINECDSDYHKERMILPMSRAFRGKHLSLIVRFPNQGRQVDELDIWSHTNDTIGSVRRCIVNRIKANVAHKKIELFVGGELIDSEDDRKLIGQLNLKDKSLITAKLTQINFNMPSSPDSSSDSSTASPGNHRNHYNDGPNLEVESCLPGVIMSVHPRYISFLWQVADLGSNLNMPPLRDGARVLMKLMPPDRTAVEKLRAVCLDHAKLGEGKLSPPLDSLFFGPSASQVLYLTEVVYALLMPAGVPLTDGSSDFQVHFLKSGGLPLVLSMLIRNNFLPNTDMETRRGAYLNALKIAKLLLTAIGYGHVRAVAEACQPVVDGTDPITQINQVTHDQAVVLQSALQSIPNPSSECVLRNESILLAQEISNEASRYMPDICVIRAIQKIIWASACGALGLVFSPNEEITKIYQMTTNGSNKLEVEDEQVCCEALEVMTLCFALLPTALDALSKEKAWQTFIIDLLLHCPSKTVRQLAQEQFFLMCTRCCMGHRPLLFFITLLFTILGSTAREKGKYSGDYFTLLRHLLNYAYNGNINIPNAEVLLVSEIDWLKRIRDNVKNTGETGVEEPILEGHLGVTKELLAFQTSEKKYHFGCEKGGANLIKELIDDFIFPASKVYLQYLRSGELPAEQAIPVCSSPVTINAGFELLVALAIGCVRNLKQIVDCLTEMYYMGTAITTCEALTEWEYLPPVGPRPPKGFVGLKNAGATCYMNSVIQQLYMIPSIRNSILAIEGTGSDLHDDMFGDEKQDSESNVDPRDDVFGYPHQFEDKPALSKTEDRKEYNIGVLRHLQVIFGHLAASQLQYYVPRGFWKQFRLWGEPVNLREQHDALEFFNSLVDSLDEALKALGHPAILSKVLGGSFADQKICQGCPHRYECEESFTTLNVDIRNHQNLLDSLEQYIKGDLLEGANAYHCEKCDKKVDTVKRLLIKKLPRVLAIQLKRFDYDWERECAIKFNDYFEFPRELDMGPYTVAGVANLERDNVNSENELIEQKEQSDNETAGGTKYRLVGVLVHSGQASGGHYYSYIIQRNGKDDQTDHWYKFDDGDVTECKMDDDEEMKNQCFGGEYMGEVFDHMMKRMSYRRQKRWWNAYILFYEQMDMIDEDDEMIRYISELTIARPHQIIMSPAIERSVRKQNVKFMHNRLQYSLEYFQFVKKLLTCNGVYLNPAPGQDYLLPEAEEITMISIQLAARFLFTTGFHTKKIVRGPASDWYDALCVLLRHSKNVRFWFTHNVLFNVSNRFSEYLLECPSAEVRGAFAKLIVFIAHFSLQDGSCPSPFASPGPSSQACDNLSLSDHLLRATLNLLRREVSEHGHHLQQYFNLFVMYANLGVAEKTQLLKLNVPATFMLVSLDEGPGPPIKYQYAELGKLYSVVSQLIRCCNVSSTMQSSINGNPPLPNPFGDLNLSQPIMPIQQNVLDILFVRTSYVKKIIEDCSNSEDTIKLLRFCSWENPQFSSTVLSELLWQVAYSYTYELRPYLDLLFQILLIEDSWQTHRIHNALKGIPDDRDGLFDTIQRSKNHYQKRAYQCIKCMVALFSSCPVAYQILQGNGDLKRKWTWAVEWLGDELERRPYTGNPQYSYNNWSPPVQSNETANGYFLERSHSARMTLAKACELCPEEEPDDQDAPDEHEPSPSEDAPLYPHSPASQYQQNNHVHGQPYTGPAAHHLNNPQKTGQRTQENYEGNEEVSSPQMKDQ
Chain of USP9X (Q93008 whole entry, the tested form may be a part): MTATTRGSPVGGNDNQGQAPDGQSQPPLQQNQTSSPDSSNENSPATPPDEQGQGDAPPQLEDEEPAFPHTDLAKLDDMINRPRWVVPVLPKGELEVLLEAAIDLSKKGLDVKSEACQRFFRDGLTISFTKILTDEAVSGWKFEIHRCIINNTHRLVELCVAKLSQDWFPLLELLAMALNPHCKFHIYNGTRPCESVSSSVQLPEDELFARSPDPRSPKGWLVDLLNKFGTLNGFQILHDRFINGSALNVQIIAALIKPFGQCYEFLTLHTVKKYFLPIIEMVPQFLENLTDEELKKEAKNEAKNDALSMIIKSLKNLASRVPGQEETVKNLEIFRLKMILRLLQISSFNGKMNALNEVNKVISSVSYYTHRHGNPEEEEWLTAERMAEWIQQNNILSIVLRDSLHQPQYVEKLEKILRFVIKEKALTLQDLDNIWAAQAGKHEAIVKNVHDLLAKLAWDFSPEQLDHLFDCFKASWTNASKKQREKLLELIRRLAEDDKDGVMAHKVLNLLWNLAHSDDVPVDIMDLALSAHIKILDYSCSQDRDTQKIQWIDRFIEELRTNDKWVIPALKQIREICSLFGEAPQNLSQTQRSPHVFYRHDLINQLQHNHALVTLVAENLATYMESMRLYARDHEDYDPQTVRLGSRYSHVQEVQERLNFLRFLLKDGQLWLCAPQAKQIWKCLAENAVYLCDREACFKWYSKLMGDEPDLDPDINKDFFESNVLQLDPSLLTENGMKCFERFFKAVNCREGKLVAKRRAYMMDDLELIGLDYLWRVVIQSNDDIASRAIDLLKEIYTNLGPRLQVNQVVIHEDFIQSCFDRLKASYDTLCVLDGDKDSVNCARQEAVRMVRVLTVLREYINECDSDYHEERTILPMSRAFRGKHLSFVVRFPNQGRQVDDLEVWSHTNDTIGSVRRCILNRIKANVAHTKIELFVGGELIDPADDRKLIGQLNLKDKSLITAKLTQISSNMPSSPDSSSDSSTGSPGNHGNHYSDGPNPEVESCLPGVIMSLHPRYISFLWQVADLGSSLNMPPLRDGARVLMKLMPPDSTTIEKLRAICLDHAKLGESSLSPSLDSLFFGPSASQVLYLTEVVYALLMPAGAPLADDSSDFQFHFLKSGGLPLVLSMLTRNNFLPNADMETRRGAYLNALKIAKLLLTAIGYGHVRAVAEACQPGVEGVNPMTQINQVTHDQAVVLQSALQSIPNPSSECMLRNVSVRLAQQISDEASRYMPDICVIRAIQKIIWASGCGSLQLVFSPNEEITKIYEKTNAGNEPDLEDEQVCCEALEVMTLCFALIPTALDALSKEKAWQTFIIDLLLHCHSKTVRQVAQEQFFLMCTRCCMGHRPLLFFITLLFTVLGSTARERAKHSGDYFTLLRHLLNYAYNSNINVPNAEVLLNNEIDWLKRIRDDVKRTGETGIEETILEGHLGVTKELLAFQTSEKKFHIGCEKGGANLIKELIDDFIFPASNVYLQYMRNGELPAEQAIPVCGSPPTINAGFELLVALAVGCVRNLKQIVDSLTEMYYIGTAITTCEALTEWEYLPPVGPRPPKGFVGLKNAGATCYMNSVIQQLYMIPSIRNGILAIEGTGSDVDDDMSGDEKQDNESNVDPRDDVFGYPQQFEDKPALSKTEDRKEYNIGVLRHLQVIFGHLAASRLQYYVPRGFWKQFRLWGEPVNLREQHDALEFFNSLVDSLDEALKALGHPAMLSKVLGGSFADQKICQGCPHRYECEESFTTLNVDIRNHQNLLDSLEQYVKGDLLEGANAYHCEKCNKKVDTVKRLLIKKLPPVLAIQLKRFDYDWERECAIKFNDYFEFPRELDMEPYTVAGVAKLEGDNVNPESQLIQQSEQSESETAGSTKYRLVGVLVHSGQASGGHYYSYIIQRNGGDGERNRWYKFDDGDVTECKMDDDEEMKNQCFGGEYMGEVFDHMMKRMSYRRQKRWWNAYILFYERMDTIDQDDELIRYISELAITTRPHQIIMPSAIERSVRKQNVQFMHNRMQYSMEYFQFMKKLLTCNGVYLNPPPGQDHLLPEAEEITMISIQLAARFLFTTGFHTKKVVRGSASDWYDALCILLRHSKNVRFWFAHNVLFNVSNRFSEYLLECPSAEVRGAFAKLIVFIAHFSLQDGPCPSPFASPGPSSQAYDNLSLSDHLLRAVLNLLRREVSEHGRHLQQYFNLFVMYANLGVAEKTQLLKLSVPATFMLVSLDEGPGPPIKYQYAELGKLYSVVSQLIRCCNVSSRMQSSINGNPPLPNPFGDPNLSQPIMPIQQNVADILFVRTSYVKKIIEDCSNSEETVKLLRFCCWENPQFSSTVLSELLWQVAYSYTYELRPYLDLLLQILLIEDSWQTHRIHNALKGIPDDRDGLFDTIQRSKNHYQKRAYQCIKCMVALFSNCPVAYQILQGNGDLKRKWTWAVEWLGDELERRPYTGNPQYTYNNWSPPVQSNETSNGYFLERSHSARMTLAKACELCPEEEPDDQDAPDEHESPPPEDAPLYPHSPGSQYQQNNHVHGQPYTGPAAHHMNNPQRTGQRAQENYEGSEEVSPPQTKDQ

Cc1ncsc1CCNC(=O)CCl
inactive: USP9X -0.0257 | UniProt O00487 0.339 | UniProt O00507 0.115 | UniProt P51784 0.269 | UniProt Q5T2D3 -0.0368 | UniProt Q8TE49 -0.0765 | UniProt Q9P2H5 -0.0174 | UniProt Q9UGI0 -0.0599 | YOD1 0.0977
